Potency and affinity values are given separately. The source made the active and inactive calls. How the calls were made is not given here.

The nature of the assay: toxicity to A549 lung cells – cell-based, plate reader, dry powder, set 6, cytotoxicity control, dose response (AID 743312). The following applies: series mostly up to 26 µM; activity change, negative = cytotoxicity: at the top concentration.
As for `CC(C)(C)c1ccc(OCCn2cnc3ccccc32)c(Cl)c1`, the “activity change, negative = cytotoxicity” value is -14.9% (inactive).

For the molecule `FC(F)(F)c1cccc(OCCn2cnc3ccccc32)c1`, the “activity change, negative = cytotoxicity” value is 21.4% (inactive).

As to `Clc1ccc(OCCn2cnc3ccccc32)cc1`, the “activity change, negative = cytotoxicity” value was -13.9% (inactive).

As to `CC(C)Oc1ccc(OCCn2c(=S)[nH]c3ccccc32)cc1`, the “activity change, negative = cytotoxicity” value is -2.95% (inactive).

Turning to `S=c1[nH]c2cc(Cl)ccc2n1CCOc1ccccc1`, the “activity change, negative = cytotoxicity” value was -10.2% (inactive).

In the case of `c1ccc2c(c1)ncn2CCOc1ccc2c(c1)CCC2`, the “activity change, negative = cytotoxicity” value is -25.2% (inactive).

As for `Fc1ccc2c(c1)[nH]c(=S)n2CCOc1ccccc1`, the outcome was inactive.

`CSc1nc2ccccc2n1CCOc1cc(C)ccc1C(C)C`: the “activity change, negative = cytotoxicity” value is -10.7% (inactive).

In the case of `CSc1nc2ccccc2n1CCOc1ccccc1`, the “activity change, negative = cytotoxicity” value is -2.73% (inactive).

For `Cc1cccc(OCCn2c(=S)[nH]c3cc(F)ccc32)c1`, the “activity change, negative = cytotoxicity” value is -13.9% (inactive).

Turning to `CSc1nc2ccccc2n1CCOc1ccc(C)cc1`, the “activity change, negative = cytotoxicity” value is 31.9% (inactive).

Regarding `Cc1cc2ncn(CCOc3ccccc3)c2cc1C`, the “activity change, negative = cytotoxicity” value was -2.58% (inactive).

Take `COCc1nc2ccccc2n1CCOc1ccc(C(C)(C)C)cc1`: the “activity change, negative = cytotoxicity” value was -14% (inactive).

Consider `O=S(=O)(c1ccc(OCCn2cnc3ccccc32)cc1)N1CCOCC1`, for which the “activity change, negative = cytotoxicity” value was 22.3% (inactive).

As for `OCc1nc2ccccc2n1CCOc1ccccc1`, the “activity change, negative = cytotoxicity” value was -16.5% (inactive).

For the molecule `Cc1ccccc1OCCn1cnc2ccccc21`, the “activity change, negative = cytotoxicity” value is -4.27% (inactive).

With `Cc1cccc(OCCn2c(=S)[nH]c3c(F)cccc32)c1`, the molecule was classed as inactive.

For the molecule `CCc1nc2ccccc2n1CCOc1ccccc1`, the “activity change, negative = cytotoxicity” value is -6.05% (inactive).

Take `CS(=O)(=O)c1ccc(OCCn2cnc3ccccc32)cc1`: the “activity change, negative = cytotoxicity” value is 47.3% (inactive).

On to `Clc1ccc(OCCn2cnc3ccccc32)c(Cl)c1`, for which the “activity change, negative = cytotoxicity” value is 20.7% (inactive).

(Values after PubChem BioAssay AID743312 (Broad Institute, 2014).)
